Source: PubChem BioAssay (Tox21)
A number with no mark means an inactive call. Records with an inconclusive call do not appear. Entries that show only a call come without a potency. The source made the active and inactive calls. Unless noted, calls follow the shape of the full dose curve.

Legend:
[1] = Nuclear factor erythroid 2-related factor 2/antioxidant responsive element (Nrf2/ARE) small molecule agonists: qHTS cell viability counter screen in human keratinocytes (AID 1919968; active = well fitted curve in the direction sought with a large enough effect in the repeat runs; an effect the other way counts as inactive or inconclusive; also: nearly all actives have a fitted effect of over 55% in size)
Method in brief: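 Fluorescence read-out from CellTiter-Fluor after 1 h at 37 C. Wells held HaCaT-derived ARE-luciferase reporter cells (1,500/well) treated 23 h with DMSO-dissolved compounds. Run in the same wells as the luciferase agonist read.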

[2] = Nuclear factor erythroid 2-related factor 2/antioxidant responsive element (Nrf2/ARE) small molecule agonists: luciferase reporter gene qHTS assay in human keratinocytes (AID 1919969); also: nearly all actives have a fitted effect of over 35% in size; also: potency is read from the fitted curve at half-maximal effect
[3] = target: Gonadotropin-releasing hormone receptor (Homo sapiens) (UniProt P30968); experiment: Human gonadotropin-releasing hormone receptor (GnRHR) small molecule agonists, calcium flux assay in GnRHR-HEK293 cells (AID 1920063); also: nearly all actives have a fitted effect of over 35% in size
Gonadotropin-releasing hormone receptor (Homo sapiens), sequence (P30968 whole entry, looked up): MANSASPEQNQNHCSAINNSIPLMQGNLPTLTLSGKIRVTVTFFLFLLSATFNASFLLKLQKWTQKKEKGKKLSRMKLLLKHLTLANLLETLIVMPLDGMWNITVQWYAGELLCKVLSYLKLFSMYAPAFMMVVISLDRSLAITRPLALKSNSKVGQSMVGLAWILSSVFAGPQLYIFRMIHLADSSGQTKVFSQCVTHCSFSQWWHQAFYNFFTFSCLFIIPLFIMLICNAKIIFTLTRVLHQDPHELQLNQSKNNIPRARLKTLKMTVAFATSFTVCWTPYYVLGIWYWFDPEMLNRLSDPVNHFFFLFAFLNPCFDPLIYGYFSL
Method in brief: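 Calcium-dye fluorescence, Ex/Em=480/540, recorded every 1 sec over 3 min after compound addition to GnRHR-HEK293 cells. Cells had been seeded 18 hours earlier and dye-loaded for 1 hour at 37 C. Fifteen concentrations, triplicates.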

[4] = target: KiSS-1 receptor (Homo sapiens) (UniProt Q969F8); experiment: Human kisspeptin (KISS1R) small molecule agonists, calcium flux assay in KISS1R-HEK293 cells (AID 1920064; active = well fitted curve in the direction sought with a large enough effect in the repeat runs; an effect the other way counts as inactive or inconclusive)
KiSS-1 receptor (Homo sapiens), sequence (Q969F8 whole entry, looked up): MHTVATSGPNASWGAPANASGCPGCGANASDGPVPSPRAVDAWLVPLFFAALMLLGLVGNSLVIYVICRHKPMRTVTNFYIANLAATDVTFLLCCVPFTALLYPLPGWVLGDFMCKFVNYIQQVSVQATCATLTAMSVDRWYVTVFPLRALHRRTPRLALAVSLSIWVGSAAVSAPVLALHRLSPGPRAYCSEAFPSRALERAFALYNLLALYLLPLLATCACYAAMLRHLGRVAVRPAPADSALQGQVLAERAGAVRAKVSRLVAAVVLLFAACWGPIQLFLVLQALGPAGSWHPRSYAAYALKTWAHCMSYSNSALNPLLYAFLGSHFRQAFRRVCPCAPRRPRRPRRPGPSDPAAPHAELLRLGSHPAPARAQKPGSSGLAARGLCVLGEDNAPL
Method in brief: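 Calcium flux read-out: kinetic fluorescence at Ex/Em=480/540, 1 s intervals over 3 min, after pin-tool compound addition to dye-loaded KISS1R-HEK293 cells. Fifteen concentrations, triplicates.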

[5] = G protein-coupled receptor (GPCR) small molecule agonists, calcium flux assay: HEK293 wild type cell line counter screen (AID 1920065)
Method in brief: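 Agonist mode; 18 h seeding at 37 C, 1 h dye load at 37 C; compounds pinned from DMSO, ATP as positive control; kinetic fluorescence 480/540 nm, 3 min, 1 s reads; 15 concentrations, triplicate.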

[6] = p53 small molecule agonists, cell-based qHTS assay with human liver microsomes (AID 1963577);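 also: p53 response element beta-lactamase reporter cells with liver microsomes plus NADPH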
Method in brief: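 16 h, 37 C exposure of p53RE-bla cells to compounds with human liver microsomes and NADPH (0.5 mg/mL final each); detection via LiveBLAzer mixture, 2 h dark at room temperature.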

[7] = p53 small molecule agonists, cell-based qHTS assay with rat liver microsomes (AID 1963578)
Method in brief: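 With rat liver microsomes and NADPH present (0.5 mg/mL final each), p53RE-bla cells are treated with compound for 16 h at 37 C. LiveBLAzer detection mixture is then applied for 2 h at room temperature in the dark.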

[8] = p53 small molecule agonists, cell-based qHTS assay with human liver microsomes: qHTS cell viability counter screen (AID 1963579); also: nearly all actives have a fitted effect of over 45% in size
Method in brief: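 In this multiplexed counter screen, the reporter plates were subsequently treated with CellTiter-Glo so that cell viability, reflected by luminescence, could be recorded for p53RE-bla cells dosed 16 h with compounds under microsomal activation (HLM and NADPH).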

[9] = p53 small molecule agonists, cell-based qHTS assay with rat liver microsomes: qHTS cell viability counter screen (AID 1963580); also: nearly all actives have a fitted effect of over 45% in size
Method in brief: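 Cytotoxicity counter screen: intracellular ATP read by CellTiter-Glo luminescence in the p53 reporter wells. HCT-116 p53RE-bla cells were treated for 16 h at 37 C alongside rat liver microsomes and NADPH, each 0.5 mg/mL final.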

[10] = p53 small molecule agonists, cell-based qHTS assay: qHTS cell viability counter screen (AID 1963581); also: nearly all actives have a fitted effect of over 45% in size
Method in brief: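 Cytotoxicity read-out: ATP-based luminescence (CellTiter-Glo, 30 min RT) measured in the same wells as the p53 reporter assay, HCT-116 p53RE-bla cells, 16 h compound exposure at 37 C.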

[11] = p53 small molecule agonists, cell-based qHTS assay (AID 1963582; active = well fitted activation curve with a large enough effect in the signal ratio in the repeat runs, not every such curve was filed as active; the % refers to the signal ratio)
Method in brief: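 Fluorescence intensity read-out of a beta-lactamase reporter under a p53 response element. Cells were exposed to DMSO-dissolved compounds for 16 h at 37 C, then developed with FRET substrate for 2 h at RT.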

[12] = target: 5-hydroxytryptamine receptor 2A (Homo sapiens) (UniProt P28223); experiment: 5-hydroxytryptamine receptor 2A (HTR2A) small molecule antagonists, cell-based qHTS assay (AID 1963586); also: nearly all actives have a fitted effect of over 45% in size
5-hydroxytryptamine receptor 2A (Homo sapiens), sequence (P28223 whole entry, looked up): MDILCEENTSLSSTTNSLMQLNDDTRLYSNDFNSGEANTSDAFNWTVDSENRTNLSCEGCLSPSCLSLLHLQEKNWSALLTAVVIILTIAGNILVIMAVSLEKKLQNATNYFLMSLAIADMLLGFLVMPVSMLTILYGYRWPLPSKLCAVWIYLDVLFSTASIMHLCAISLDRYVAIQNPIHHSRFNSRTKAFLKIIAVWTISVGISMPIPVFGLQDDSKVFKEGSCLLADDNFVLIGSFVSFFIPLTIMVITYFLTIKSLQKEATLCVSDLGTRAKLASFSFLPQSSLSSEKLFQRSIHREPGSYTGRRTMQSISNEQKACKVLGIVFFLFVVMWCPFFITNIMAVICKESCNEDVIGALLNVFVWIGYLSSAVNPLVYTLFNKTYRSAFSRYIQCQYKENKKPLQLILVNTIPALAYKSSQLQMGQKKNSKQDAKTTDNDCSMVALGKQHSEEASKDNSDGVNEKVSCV
Method in brief: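 CHO cells stably expressing human HTR2A were plated for 18 h at 37 C, then loaded with calcium dye for 1 h. Compounds were preincubated 5 min at room temperature before DOI (4 nM solution) was added. Kinetic fluorescence was read for 3 min.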

[13] = target: 5-hydroxytryptamine receptor 2A (Homo sapiens) (UniProt P28223); experiment: 5-hydroxytryptamine receptor 2A (HTR2A) small molecule agonists, cell-based qHTS assay (AID 1963587); also: nearly all actives have a fitted effect of over 30% in size
Method in brief: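 Kinetic calcium-flux fluorescence (2 min, 1 sec intervals) after compound addition in agonist mode. HTR2A-CHO cells were cultured 18 h, then dye-loaded 1 h at 37 C.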

[14] = target: Muscarinic acetylcholine receptor M1 (Homo sapiens) (UniProt P11229); experiment: Cholinergic receptor muscarinic 1 (CHRM1) small molecule antagonists, cell-based qHTS assay (AID 1963588); also: nearly all actives have a fitted effect of over 40% in size
Muscarinic acetylcholine receptor M1 (Homo sapiens), sequence (P11229 whole entry, looked up): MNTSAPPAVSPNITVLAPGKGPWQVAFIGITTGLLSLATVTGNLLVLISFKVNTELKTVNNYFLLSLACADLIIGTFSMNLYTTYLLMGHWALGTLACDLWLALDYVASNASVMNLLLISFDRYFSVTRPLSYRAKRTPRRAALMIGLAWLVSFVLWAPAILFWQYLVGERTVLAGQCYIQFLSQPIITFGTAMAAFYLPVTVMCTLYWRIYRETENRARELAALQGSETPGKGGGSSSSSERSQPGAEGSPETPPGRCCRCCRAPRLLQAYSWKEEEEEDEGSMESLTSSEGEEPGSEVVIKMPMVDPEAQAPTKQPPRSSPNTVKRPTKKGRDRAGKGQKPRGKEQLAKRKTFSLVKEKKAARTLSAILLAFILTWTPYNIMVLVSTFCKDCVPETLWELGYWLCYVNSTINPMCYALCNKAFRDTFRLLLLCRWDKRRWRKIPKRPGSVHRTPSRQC
Method in brief: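 Compounds were tested at 15 concentrations in three independent runs. Dye-loaded CHRM1-CHO cells were exposed 5 min at room temperature before stimulation by acetylcholine added at 50nM. Intracellular calcium was read kinetically on FDSS for 3 min.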

[15] = cAMP Responsive Elements (CRE) small molecule agonists, cell-based qHTS assay (AID 1963590)
Method in brief: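 Beta-lactamase reporter readout: LiveBLAzer B/G FRET substrate, 2 h at room temperature, added after 3 h compound treatment of CRE-bla HEK 293T cells at 37 C/5% CO2.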

[16] = target: Beta-2 adrenergic receptor (Homo sapiens) (UniProt P07550); experiment: Adrenergic beta2 receptor (ADRB2) small molecule agonists, cell-based qHTS assay (AID 1963593);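 also: CHO cells stably overexpressing human ADRB2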
Beta-2 adrenergic receptor (Homo sapiens), sequence (P07550 whole entry, looked up): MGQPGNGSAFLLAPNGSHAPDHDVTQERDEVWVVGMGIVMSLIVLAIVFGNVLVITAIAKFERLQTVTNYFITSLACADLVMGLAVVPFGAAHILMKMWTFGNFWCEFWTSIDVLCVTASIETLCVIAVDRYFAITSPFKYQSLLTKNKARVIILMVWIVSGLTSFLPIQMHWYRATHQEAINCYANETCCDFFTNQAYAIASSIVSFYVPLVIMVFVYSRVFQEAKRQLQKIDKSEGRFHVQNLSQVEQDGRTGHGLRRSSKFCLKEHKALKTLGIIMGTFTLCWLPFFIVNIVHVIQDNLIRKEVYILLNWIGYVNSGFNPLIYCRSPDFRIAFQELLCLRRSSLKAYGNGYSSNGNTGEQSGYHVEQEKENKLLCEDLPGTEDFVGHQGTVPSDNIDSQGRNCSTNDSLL
Method in brief: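 CHO cells stably over-expressing ADRB2 were plated overnight at 37C, then dosed with compounds plus a stimulation mix containing 100uM IBMX and 25uM Ro-20-1724 for 0.5hr at room temperature. cAMP was measured by HTRF competition, 1hr.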

[17] = target: D(2) dopamine receptor (Homo sapiens) (UniProt P14416); experiment: Dopamine D2 receptor (DRD2) small molecule agonists, cell-based qHTS assay (AID 1963594); also: nearly all actives have a fitted effect of over 35% in size
D(2) dopamine receptor (Homo sapiens), sequence (P14416 whole entry, looked up): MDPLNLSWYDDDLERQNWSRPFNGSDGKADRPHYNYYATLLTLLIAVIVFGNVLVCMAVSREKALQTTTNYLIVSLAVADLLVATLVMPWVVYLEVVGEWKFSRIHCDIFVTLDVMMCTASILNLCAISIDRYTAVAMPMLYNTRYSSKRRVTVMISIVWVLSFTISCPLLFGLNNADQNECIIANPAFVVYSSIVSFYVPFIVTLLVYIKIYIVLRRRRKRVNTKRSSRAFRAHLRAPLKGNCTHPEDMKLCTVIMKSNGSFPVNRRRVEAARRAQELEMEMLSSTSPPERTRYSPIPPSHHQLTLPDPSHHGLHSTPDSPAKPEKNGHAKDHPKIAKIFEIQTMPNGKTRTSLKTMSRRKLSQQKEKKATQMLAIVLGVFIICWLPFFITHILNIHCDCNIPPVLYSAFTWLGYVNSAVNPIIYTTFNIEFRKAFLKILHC
Method in brief: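 cAMP accumulation in DRD2-HEK293 cells measured by HTRF after 1 h detection; compounds added 10 min before NKH477 (200nM […]) forskolin-analogue stimulation, 30 min at room temperature, with Ro20-1724 present at 0.1 mM final.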

[18] = target: D(2) dopamine receptor (Homo sapiens) (UniProt P14416); experiment: Dopamine D2 receptor (DRD2) small molecule antagonists, cell-based qHTS assay (AID 1963595; active = well fitted inhibition curve with a large enough effect in the signal ratio in the repeat runs, with a control signal flat; the % refers to the signal ratio)
Method in brief: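 HEK293 cells stably expressing DRD2 were preincubated with 0.1 mM Ro20-1724, then with compound for 10 min at room temperature. Cells were stimulated with 200 nM NKH477 plus 12 nM quinpirole for 30 min, and cAMP was read by HTRF.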

[19] = cAMP Responsive Elements (CRE) small molecule antagonists, cell-based qHTS assay (AID 1963591; active = well fitted inhibition curve with a large enough effect in the signal ratio in the repeat runs, not every such curve was filed as active; the % refers to the signal ratio)
Method in brief: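 HEK293T CRE-bla; 18 h preincubation; compound pin-transfer; NKH477 0.25 uM final, 3 h, 37 C; LiveBLAzer FRET substrate 2 h RT.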

[20] = target: Beta-2 adrenergic receptor (Homo sapiens) (UniProt P07550); experiment: Adrenergic beta2 receptor (ADRB2) small molecule antagonists, cell-based qHTS assay (AID 1963592); also: series mostly up to about 92 µM; nearly all actives have a fitted effect of over 50% in size
Method in brief: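 Assay format: CHO-ADRB2 cells, 18-20hr seeding at 37C/5% CO2, then compound plus 1nM isoproterenol agonist mix for 0.5hr RT. Homogeneous time-resolved fluorescence cAMP detection after 1hr, expressed as 665/615 nm ratio.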

| SMILES | Potency [1] | Potency [2] | Potency [3] | Potency [4] | Potency [5] | Potency [6] | Potency [7] | Potency [8] | Potency [9] | Potency [10] | Potency [11] | Potency [12] | Potency [13] | Potency [14] | Potency [15] | Potency [16] | Potency [17] | Potency [18] | Potency [19] | Potency [20] |
| --- | --- | --- | --- | --- | --- | --- | --- | --- | --- | --- | --- | --- | --- | --- | --- | --- | --- | --- | --- | --- |
| C=CC(=O)OCCOC(=O)C=C | inactive | 68.6 µM (active) | inactive | inactive | inactive | inactive | inactive | inactive | inactive | inactive | inactive | inactive | inactive | inactive | inactive | inactive | inactive | inactive |  |  |
| OCCCCCCCl | inactive | inactive | inactive | inactive | inactive | inactive | inactive | inactive | inactive | inactive | inactive | inactive | inactive | inactive |  |  | inactive | inactive | inactive | inactive |
| CCCCCCCCCC/C=C/C#N | inactive | inactive | inactive | inactive | inactive | inactive | inactive | inactive | inactive | inactive | inactive | inactive | inactive | inactive | inactive |  | inactive |  | inactive | inactive |
| CCCC(=O)CC | inactive | inactive | inactive | inactive | inactive | inactive | inactive | inactive | inactive | inactive | inactive | inactive | inactive | inactive |  |  | inactive | inactive | inactive | inactive |
| CC1=C(O)C(=O)OC1C (configuration not stated) | inactive | inactive | inactive | inactive | inactive | inactive | inactive | inactive | inactive | inactive | inactive | inactive | inactive | inactive | inactive | inactive |  | inactive | inactive | inactive |
| C=C(C)C(=O)OCCOCCOCCOC(=O)C(=C)C | inactive | inactive | inactive | inactive | inactive | inactive | inactive | inactive | inactive | inactive | inactive | inactive | inactive | inactive |  |  | inactive |  |  | inactive |
| CCCCCCCCOCCC#N | inactive | inactive | inactive | inactive | inactive | inactive | inactive | inactive | inactive | inactive | inactive | inactive | inactive | inactive | inactive | inactive | inactive | inactive | inactive | inactive |
| CCOc1ccc(N)c([N+](=O)[O-])c1 | inactive | inactive | inactive | inactive | inactive | inactive | inactive | inactive | inactive | inactive | inactive | inactive | inactive | inactive | inactive | inactive | inactive | inactive | inactive | inactive |
